Pf apPOL inh = Pf-apPOL DNA polymerase inhibition | Recombinant Pf-apPOL, molecular beacon fluorescence, 1.5 h | 210,000 compounds, 0.25% hits | inhibition, % at 10 µM
mHTT-CaM PPI inh = inhibitors of human mutant huntingtin-calmodulin interaction; inhibition, % at 15 µM; AID 1671202; AlphaScreen His-mHTT/GST-CaM binding, luminescence; P42858; 190,000 compounds, 3.6% hits;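 also: 0% = both proteins with DMSO and 100% = one protein alone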
* marks the source's active call; other numbers are inactive results; i = inactive; . = not tested or not shown. The full list was thinned out, with hits kept by preference. Rule as the data show it: active = inhibition above about 50%; inactive = the rest.

SMILES | Pf apPOL inh | mHTT-CaM PPI inh
CC1=NN(c2nc(-c3ccc(C)cc3)cs2)C(=O)/C1=C/c1ccc(N(C)C)cc1 | -9.0 | 56.0*
CCCCCc1cc(=O)oc2c(C(CCN3CCCC3)c3ccc4c(c3)OCO4)c(OC)cc(OC)c12 (centres undefined) | -24.6 | 100.2*
CC(C)c1ccc(OCC(=O)Nc2nnc(-c3ccc(Br)o3)o2)cc1 | 36.6 | 52.3*
Cc1ccsc1CCNS(=O)(=O)c1ccc2[nH]c3c(c2c1)CCCC3 | -0.8 | 61.5*
CCCCC(=O)NC(c1ccc(N(C)C)cc1)c1ccc2cccnc2c1O (centres undefined) | 0.8 | 100.0*
Clc1ccc(CN2CCCNCC2)c(Cl)c1 | -4.5 | .
Cc1cc2c(N3CCC(C(=O)Nc4ccc(Cl)cc4F)CC3)nccc2s1 | 1.3 | -1.0
Cc1cc(C)n2nc(SC(C)C(=O)NCc3ccccc3)nc2n1 (centres undefined) | 8.4 | 25.0
CC(C)(C)c1ccc(C=C2Oc3c(ccc(O)c3CN3CCN(CCO)CC3)C2=O)cc1 | -27.9 | 37.8
CCCCC(C(=O)O)N1C(=O)C(=Cc2ccco2)SC1=S (centres undefined) | 52.3* | 29.2
Cc1ccc(CN2CCCC2c2c(C)noc2C)c(C)c1 (centres undefined) | -1.5 | -57.2
COc1ccc(CN2CCc3nc(N4CCC(C)CC4)ncc3C2)cc1 | -2.0 | 4.1
O=C1OCCN1C(=O)[C@H]1[C@H](c2ccc(Cl)cc2)C(c2ccc(F)cc2)=NN1c1ccc(Br)cc1 | -7.1 | 79.1*
CCN(C(=O)CN1C(=O)C2(OCCCO2)c2ccccc21)c1cccc(C)c1 | -11.6 | 7.0
CCOc1ccc(N2CCn3c2nn(Cc2cccc(C(F)(F)F)c2)c(=O)c3=O)cc1 | 3.9 | -2.3
COc1ccccc1/C=C/CN1CCN(c2ccc([N+](=O)[O-])cc2)CC1 | -3.1 | 53.1*
CC1=C(C)C(=NS(=O)(=O)c2ccccc2)C=CC1=O | 1.0 | 37.0
CC1C(=O)N(Cc2cn(CCC3OCCO3)nn2)CCS(=O)(=O)N1Cc1ccc(-c2cccc(CO)c2)cc1 (centres undefined) | -5.4 | 15.4
CC(C)C(=O)N1CCN(c2nc3c(s2)CC(C(=O)N2CCCCCC2)CC3)CC1 (centres undefined) | 3.1 | 3.3
Cc1nn(-c2cccc(Cl)c2)c2c1C(c1ccncc1)C(C#N)=C(N)O2 (centres undefined) | -6.1 | 17.0
C=CCn1cnc2c1c(=O)n(CC)c(=O)n2-c1ccc(F)cc1F | 1.3 | 0.2
O=C(c1ccc(N2C(=O)CCC2=O)cc1)N1CCN(Cc2nc(C3CC3)cs2)CC1 | -1.0 | -6.1
COc1cc(/C=C2/C(=O)N(c3ccccc3)N=C2C)ccc1OCc1ccccc1 | -2.7 | 10.0
COc1ccc(C2=COC3(CCCN(C(=O)c4ccccc4)C3)C2)cc1 (centres undefined) | -4.4 | 64.6*
O=C1OC(c2ccccc2[N+](=O)[O-])=N/C1=C/c1ccccc1Cl | 0.4 | 6.0
SMILES | Pf apPOL inh | mHTT-CaM PPI inh
COc1ccc(C)cc1NC(=O)c1cc(C)n2nc(C)cc2n1 | -1.5 | -2.0
CC(C)(C)C1CCC(OCC(O)CN2CCC(CN3C(=O)c4cccc5cccc(c45)C3=O)CC2)CC1 (centres undefined) | 27.8 | 99.5*
COC(=O)c1ccc(Oc2c(C)oc3c4c(ccc3c2=O)OCN(Cc2ccccn2)C4)cc1 | -35.8 | 100.1*
COc1ccc(OC)c(C2CN(C(=O)C3CC3)CC2C(=O)N2CCCCC2)c1 (centres undefined) | 5.7 | -0.7
CCN(CCCNS(=O)(=O)c1ccc(Cl)s1)c1cccc(C)c1 | -2.9 | 65.0*
Cc1c(Cl)cccc1N1CCN(C(=O)c2ccccc2Cl)C(C)C1=O (centres undefined) | -0.1 | -6.3
O=C1OCCN1C(=O)[C@H]1[C@H](c2ccc(F)cc2)C(c2ccc(F)cc2)=NN1c1ccc(Br)cc1 | -6.1 | 54.1*
O=C1C(=CC2=Cc3ccccc3OC2)Oc2cc(O)ccc21 | 7.3 | 16.0
COc1cccc(C=Nc2ccc3oc(-c4cccc(F)c4)nc3c2)c1O | -1.2 | 1.0
CCN(CC)CC#CC(C)(C)O | -8.5 | -7.6
O=C(Cc1ccc(F)cc1)NCCOc1ccc(-c2ccc(F)cc2)nn1 | 0.2 | -0.4
O=C1CC(Sc2ccc(Br)cc2)C(=O)N1c1ccccc1 (centres undefined) | -5.7 | -11.8
Cc1nn2c(NCc3ccccn3)c3c(nc2c1-c1ccccc1)CCCC3 | 1.2 | 63.4*
COc1ccc2oc(=Nc3ccc(F)cc3F)c(C(=O)NC(C)=O)cc2c1 | -3.7 | 2.0
CN1CC=C2C(C#N)=C(N)C(C#N)(C#N)C(c3ccccc3)C2C1 (centres undefined) | 0.0 | 4.0
COc1ccc(CNc2ccc([N+](=O)[O-])cc2C)c(OC)c1C | -6.4 | 1.4
Cc1ccc(-n2ncc3c(=O)[nH]c(SCC(=O)O)nc32)cc1C | 72.0* | 10.0
CC1CCCCN1c1nc(-c2ccccc2O)nc2ccccc12 (centres undefined) | 3.2 | -7.7
O=C(Nc1ccc2c(c1)CCC2)N1CCCn2nc(-c3ccncc3)cc2C1 | -1.4 | 37.5
COC(=O)C1=CN(C2CC2)c2cc(N3CCCCC3)c(F)cc2S1(=O)=O | -1.8 | -5.0
O=C(CSc1nnc(NC(=O)c2ccc([N+](=O)[O-])cc2)s1)c1ccc(Cl)cc1 | -19.9 | 0.4
CN1OCC(S(=O)(=O)N2CCCCC2)C1c1ccccc1Cl (centres undefined) | -4.8 | 0.3
COCCN1C(=O)c2ccccc2C(C(=O)O)C1c1cn(C)c2ccccc12 (centres undefined) | 3.9 | 1.0
COc1ccc(CN(CCC2(c3ccccc3)CCOC(C)(C)C2)C(C)=O)cc1OC (centres undefined) | 1.0 | 67.5*
O=C(Nc1ccccc1[N+](=O)[O-])c1ccc(Cl)c(S(=O)(=O)Nc2ccc(Cl)cc2)c1 | -17.3 | 86.4*
SMILES | Pf apPOL inh | mHTT-CaM PPI inh
O=C(c1ccc(CS(=O)(=O)Cc2ccccc2Cl)o1)N1CCc2ccccc2C1 | -16.5 | 15.0
Cc1ccnc(SCCn2c(N3CCCCCC3)nc3c2c(=O)n(C)c(=O)n3C)n1 | 1.0 | -1.0
COc1ccccc1NC(NC(=O)c1cccc([N+](=O)[O-])c1)C(Cl)(Cl)Cl (centres undefined) | 1.4 | 47.0
COc1ccc(NC2=C(N(C)C)C(=O)c3ccccc3C2=O)cc1 | -4.8 | 62.6*
Cc1ccc(S(=O)(=O)N2CCCC(C)(C(=O)NCc3ccc(F)cc3)C2)c(C)c1 (centres undefined) | -13.4 | 29.0
Cc1nonc1NC(=O)c1ccccc1[N+](=O)[O-] | -5.5 | -3.2
COc1ccc(C2C=C(c3ccc(Cl)cc3)Nc3ncnn32)c(OC)c1OC (centres undefined) | -2.9 | 89.0*
O=C(c1ccc(S(=O)(=O)N2CCCCC2)cc1)N1CCN(c2ccccc2)CC1 | -20.7 | 100.2*
CCN(CC)c1cc(C)c2cc(NC(=O)/C=C/c3ccc4c(c3)OCO4)ccc2n1 | -8.1 | 20.0
O=C(NCCCN1CCCCC1)c1cccc(N2CCNC(c3ccccc3)C2)n1 (centres undefined) | -15.4 | -0.7
O=C(NCCS(=O)(=O)N1CCN(CCc2ccccc2)CC1)c1cccs1 | -11.6 | -2.0
Oc1ccccc1-c1nc2ccccc2[nH]1 | 1.3 | 65.1*
Cc1ccccc1-n1nc2c(c1NC(=O)c1ccccc1[N+](=O)[O-])CSC2 | -5.7 | 32.0
CNC1C(O)C(NC)C2OC3(O)C(=O)CC(C)OC3OC2C1O (centres undefined) | 83.0* | .
CC1CC=C2C(C#N)=C(N)C(C#N)(C#N)C(c3cccc(Cl)c3)C2C1 (centres undefined) | 0.5 | 70.0*
COc1ccccc1C(NC(=O)Cc1ccccc1)c1ccc2cccnc2c1O (centres undefined) | -4.4 | 35.0
OCCCN(CC(O)COc1ccccc1)CC(O)COc1ccccc1 (centres undefined) | . | -4.2
O=C(Nc1ccccc1F)c1cc(Cl)c(Cl)c(S(=O)(=O)N2CCOCC2)c1 | 0.3 | -3.3
COCc1noc(C2CCCCN2CC(=O)Nc2nccs2)n1 (centres undefined) | -1.5 | 4.3
O=C(C1CCC1)N1CCCC(c2ccnc(Nc3ccccc3)n2)C1 (centres undefined) | -2.5 | 24.2
CCC(=O)NC(c1ccc(C(C)C)cc1)c1cc([N+](=O)[O-])c2cccnc2c1O (centres undefined) | -7.6 | 100.0*
Nc1ccc(C(=O)c2ccc(N)c(N)c2)cc1N | -11.2 | 10.4
Cn1ccc(C(=O)N2CCCC2c2ccccc2Cl)n1 (centres undefined) | -0.2 | -3.0
Cc1cc(=O)[nH]c(SCC(=O)Nc2cc(C(F)(F)F)ccc2Cl)n1 | -0.6 | -4.0
FC(F)(F)c1cc(-c2ccccc2)nc(NCc2cccs2)n1 | 5.8 | -272.0

High-throughput results deposited in PubChem BioAssay by University of Kansas High Throughput Screening Laboratory.
